# Bioassay records deposited in PubChem BioAssay by several laboratories.
# Mtb FBA inh: Mtb FBA enzyme inhibitors, primary screen, biochemical, fluorescence, strain H37Rv | hit rate 2.3% among 360,000 | inhibition, % at 1 µM | Fructose-bisphosphate aldolase (Mycobacterium tuberculosis (strain ATCC 25618 / H37Rv)), … | purified M. tuberculosis FBA, fluorescence read-out; in the data active = inhibition above about 27%;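 note: 0% = vehicle and 100% = reference inhibitor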
# Target sequence (P9WQA3 whole entry, looked up): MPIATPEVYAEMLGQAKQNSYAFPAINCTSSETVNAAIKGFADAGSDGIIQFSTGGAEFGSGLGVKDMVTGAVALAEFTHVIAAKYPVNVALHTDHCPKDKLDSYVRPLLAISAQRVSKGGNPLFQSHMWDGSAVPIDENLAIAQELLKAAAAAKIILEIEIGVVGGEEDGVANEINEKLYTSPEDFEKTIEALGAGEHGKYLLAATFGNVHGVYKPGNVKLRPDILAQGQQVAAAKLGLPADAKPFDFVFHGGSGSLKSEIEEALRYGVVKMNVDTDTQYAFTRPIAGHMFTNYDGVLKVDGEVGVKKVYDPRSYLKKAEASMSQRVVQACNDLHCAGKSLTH
# MazEF act: activators of E. coli MazEF toxin-antitoxin RNase, primary screen, biochemical, fluorescence, uHTS. activation, % at 20 µM. Endoribonuclease toxin MazF (Escherichia coli (strain K12)), P0AE70. AID 504720, 2011. FAM/BHQ RNA-DNA oligo cleavage fluorescence, 5 h. hit rate 0.32% among 350,000; in the data active = activation above about 50%
# Target sequence (P0AE70 whole entry, looked up): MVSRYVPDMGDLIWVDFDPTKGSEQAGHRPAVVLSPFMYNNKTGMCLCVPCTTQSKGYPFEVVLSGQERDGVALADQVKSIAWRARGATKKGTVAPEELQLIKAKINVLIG
# CCHF vOTU inh-1: CCHFV vOTU protease inhibitors, primary screen, biochemical, Pep-AMC substrate, fluorescence. inhibition, % at 11.5 µM. hit rate 0.55% among 370,000. AID 651958, 2012; note: 0% = vehicle wells with enzyme and 100% = no enzyme wells
# GDH-TPI counter: GDH-TPI coupling enzyme inhibitors, primary screen, artefact control for M. tuberculosis FBA inhibitor project, biochemical, absorbance, full deck | AID 588335, 2011 | GDH-TPI coupled enzyme counterscreen, NADH absorbance | hit rate 1.2% among 360,000 | inhibition, % at 4.8 µM;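 note: 0% = DMSO wells and 100% = wells lacking the enzyme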
# Mtb betalactam: beta-lactam sensitization of Mtb H37Rv, H37Rv | hit rate 0.27% among 330,000 | inhibition, % at 25 µM | AID 434955, 2010 | M. tuberculosis H37Rv growth with meropenem, percent inhibition; call rule not given here;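 note: growth measured after seven days incubation then overnight dye step; 0% = bacteria only wells and 100% = bacteria with antibiotic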
# CCHF vOTU inh-2: CCHFV vOTU protease inhibitors, confirmation, biochemical, Pep-AMC substrate, fluorescence; shares compounds with CCHF vOTU inh-1; Recombinant CCHFV vOTU; inhibition, % at 11.5 µM; hit rate 17% among 1,900
# An asterisk follows results filed as active; ? = inconclusive; . = no result given. Rows were chosen to be rich in hits. Some 4% of all compounds tested hit in one or more screens of this group. Cut-off read from the data, not from the text of the source, unless noted: active = inhibition above about 30%; inactive = the rest.
SMILES,Mtb FBA inh,MazEF act,CCHF vOTU inh-1,GDH-TPI counter,Mtb betalactam,CCHF vOTU inh-2
CN1OC[C@@H]2CN(C(=O)c3ccc([N+](=O)[O-])cc3)[C@H](c3ccccc3Br)C[C@@H]21,.,.,39*,.,.,-16
COC(=O)[C@]12C[C@H](CC(=O)NCc3cccc(C(F)(F)F)c3)C(=O)N(Cc3ccc4c(c3)OCO4)C1=C[C@H](C(C)(C)C)O[C@@H]2C,.,.,34*,.,.,11
CCOC(=O)[C@@]12CCC3=C1N(CCC3)C(=O)[C@H](CC(=O)NCC1CCCCC1)C2,.,.,1,.,.,.
CN(C1=C(N2CCCCC2)C(=O)c2ccccc2C1=O)c1ccccc1,0,-3,41*,5,7,-3
CCCN(C(=O)Cc1nc(N)n[nH]1)C1(C(=O)Nc2ccccc2C)CCCCC1,-1,-2,-4,11,-16,.
O=C1Nc2ccccc2N=C(c2ccc3c(c2)OCO3)C1N(C(=O)c1ccnc2ccccc12)c1ccccc1 (stereo not given),2,.,15,.,.,.
Cc1nnc(N/N=C/c2cc([N+](=O)[O-])c(N3CCC(C)CC3)cc2N2CCC(C)CC2)n1N,2,-4,96*,9,97,-3
CCCCN(CC)Cc1c(O)ccc2c3c(c(=O)oc12)CCC3,.,11,-309,22,-6,.
CCOC(=O)c1c(NC(=O)Nc2ccc(Cl)cc2)sc(C)c1C,1,6,14,2,0,.
C=CCNS(=O)(=O)c1ccc(C(=O)OCc2cc(=O)oc3cc(OC)ccc23)cc1,20,7,5,7,8,.
O=C(C(=O)N1CCC(CNC(=O)c2cccnc2Cl)CC1)c1cc2ccccc2o1,.,.,20,.,.,.
COc1ccc([C@H]2CC(=O)C=C(/C=C/c3ccccc3)C2)cc1OC,-3,-9,30*,38*,91,8
C=CCNC(=O)c1ccc(-c2nc3ccccc3nc2-c2ccccc2)cc1,9,9,2,12,26,.
CCCCCCCCN1C(=O)[C@H](CC(=O)N2CCSCC2)C[C@@]2(C(=O)OCC)CCCC=C12,.,.,39*,.,.,3
CCOc1ccc2nc(NCCCNC(=O)c3cc(OC)c(OC)c(OC)c3)c(C#N)cc2c1,3,-9,3,3,-1,.
C[C@@H]1C(c2cccc(Cl)c2)=NN(c2ccccc2)[C@H]1C(=O)N1CCOC1=O,16,-2,-3,15,.,.
COC(=O)C1CN(C2CCCC2)CCS(=O)(=O)N1Cc1ccc(OC)cc1 (stereo not given),.,.,-5,.,.,.
COc1ccc2c(=O)c(-c3cnn(-c4ccccc4)c3)c(C)oc2c1,3,-6,-13,-7,7,.
Oc1cc(CNCc2ccccc2)c(O)cc1CNCc1ccccc1,-2,-31,43*,11,.,-2
CCCCCCCCN1C(=O)[C@@H](CC(=O)NCC2CCCCC2)C[C@@]2(C(=O)OC)C1=C[C@H](COCc1ccccc1)O[C@@H]2C,.,.,31*,.,.,0
COc1ccccc1N1CCN(C(=O)C2CCN(C(=O)c3ccccc3Cl)CC2)CC1,3,-2,31*,-1,4,-7
CC(C)(C)CC(C)(C)NC(=O)Nc1cccc([N+](=O)[O-])c1,-3,1,39*,-16,6,-12
Cn1c2c(c(=O)n(C)c1=O)C(C(F)(F)F)(C(F)(F)F)N=C(c1ccccc1Cl)N2,3,-5,3,9,?,.
Fc1ccc(-c2nnc(Cc3ccc(Cl)cc3)o2)cc1,1,5,30*,3,7,-15
Cc1cc(=O)oc2cc(OCC(=O)N3CCN(Cc4ccc5c(c4)OCO5)CC3)ccc12,19,7,14,8,-4,.
SMILES,Mtb FBA inh,MazEF act,CCHF vOTU inh-1,GDH-TPI counter,Mtb betalactam,CCHF vOTU inh-2
CCc1nc2ccc(C(=O)NCCC(C)C)cn2c1N(CCN(C)C)CC1CC1,-1,.,13,1,.,.
CCOC(=O)C1=C(C(=O)OCC)C2N(Cc3ccc(C#N)cc3)c3ccccc3[C@@]23C[C@@H](C(=O)OC)N(S(=O)(=O)c2c(C)noc2C)C3=N1 (stereo not given in full),.,.,2,.,.,.
Cc1ccc(C2=NN3C(=O)c4ccccc4C3C2)cc1 (stereo not given),4,8,-1,12,.,.
CC(C)(C)c1ccc(S(=O)(=O)N2CCC(c3cn4ccccc4n3)CC2)cc1,.,.,1,.,.,.
COc1cc(OC)cc(-c2c(-c3cccs3)c3cc(Br)ccc3n2C)c1,4,-9,31*,14,18,-28
Cc1nnc(Sc2cc(NCCCO)c([N+](=O)[O-])c3nonc23)s1,-9,-11,31*,1,.,9
COC1=CC(=Cc2c(N)n3nc(CC(=O)N4CCCCC4)sc3nc2=O)C=C(OC)C1=O,-1,-383,34*,15,1,4
Cc1ccc(NC(=O)CSc2nnc(-c3cc(-c4ccc(Cl)cc4)n[nH]3)n2N)cc1,.,.,99*,.,.,-1
O=C(Cn1cnc2c(OCc3ccccc3)ncnc21)NCCCN1CCCC1=O,0,6,30*,5,5,3
CC1=NN(c2ccccc2)C(=O)C1,-3,-2,87*,4,4,-11
CCCCC[C@@H]1C=C(C(=O)O)[C@H](c2cccc(C)c2)N1S(=O)(=O)c1ccc(C)cc1,2,0,32*,9,6,5
CC(C)CC(COCc1cccc(C(F)(F)F)c1)N1CCN(C(=O)c2cccc(C(F)(F)F)c2)CCC1=O (stereo not given),-2,0,30*,3,-6,26
CC1(C)C=C2C(=NN(c3ccccc3)C(N)=C2C#N)CO1,1,0,50*,12,-6,100*
COc1ccc(CN2C(C(=O)NC3CCCC3)CSCCS2(=O)=O)cc1 (stereo not given),.,.,5,.,.,.
Cc1ccc(NC(=O)c2sc(N)nc2-c2ccc([N+](=O)[O-])cc2)c(C)c1,2,4,2,26,0,.
Cc1nn(-c2ccccc2)c2sc(C(=O)NCC3CCCO3)cc12 (stereo not given),.,.,-9,.,.,.
O=C1Nc2ccccc2N=C(c2ccc3c(c2)OCO3)C1N(C(=O)c1ccc2ccccc2c1)C1CC1 (stereo not given),4,.,32*,.,.,-5
CN(C)c1cc(Cl)c2nonc2c1N,0,4,71*,6,-11,3
COC(=O)[C@]12C[C@H](CC(=O)N3CCOCC3)C(=O)N(CCc3ccc(OC)c(OC)c3)C1=C[C@H](C1CCCC1)O[C@@H]2C,.,.,3,.,.,.
CCOC(=O)c1c(N)c2cc([N+](=O)[O-])ccc2n1C,2,4,7,5,-9,.
COc1ccc(C(=O)OCCN2CCN(C3CN(Cc4cn(Cc5cccc(C)c5)nn4)S(=O)(=O)C3)CC2)cc1OC (stereo not given),.,.,-2,.,.,.
COc1ccccc1NC(=O)Nc1nnc(-c2ccco2)s1,.,.,.,.,15,.
